Screening results deposited in PubChem by National Center for Advancing Translational Sciences (NCATS).
Pol iota inh – DNA polymerase iota (human) inhibition | actives 1% (n = 390,000) | Pol iota fluorescent replication assay, 10 min | Potency, µM (highest dose often 115 µM), inactives show at the top dose activity, negative = inhibition, hits mostly inhibitors
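Fluorescent replication assay read twice, at 0 min and 10 min after adding 50 nM (final) substrate. Enzyme (10 nM) and compounds were first incubated 15 min at room temperature; enzyme-free buffer wells were negative controls.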
Pol kappa inh – inhibitors of human DNA polymerase kappa; Potency, µM (top dose mostly 107 µM), for the others: at the top dose activity, negative = inhibition, usual class: inhibitors; actives 0.53% (n = 400,000); AID 588579; Q9UBT6; purified Pol kappa, fluorescent DNA synthesis assay, 10 min; further: on the % scale 0 is the no-effect control and ±100 the full control effect
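Here, compound and 10 nM enzyme are combined for 15 min at room temperature; adding 50 nM substrate (final) starts DNA synthesis, tracked by fluorescence at 0 and 10 min against buffer-only wells.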
POLH inh – blocks human DNA polymerase eta activity; actives 1.2% (n = 390,000); recombinant Pol eta, fluorescent DNA replication assay; Potency, µM (highest dose often 114 µM), for inactives: top-dose activity change, negative = inhibition, actives largely listed as inhibitors; further: on the % scale 0 is the no-effect control and ±100 the full control effect
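Pol eta at 10 nM preincubated with compounds 15 min at room temperature; reaction started with fluorescent substrate (50 nM final) and read kinetically at 0 and 10 min.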
POLB inh – inhibitors of human DNA polymerase beta; Pol beta primer extension/strand displacement, fluorescence kinetic; actives 1.3% (n = 340,000); P06746; Potency, µM (highest dose often 114 µM), without a hit: at the highest dose activity change, negative = inhibition, hits mostly inhibitors; further: on the % scale 0 is the no-effect control and ±100 the full control effect
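Pol beta (10 nM) and compounds were preincubated 15 min at room temperature, then 50 nM substrate (final) started primer extension/strand displacement. Reads were taken at 0 and 10 min; concentration-response data were fitted to a four-parameter Hill equation.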
GLS inh – blocks human kidney-isoform glutaminase activity. actives 0.21% (n = 410,000). O94925. Potency, µM (titrated, usually from 45.5 µM), without a hit: at the top dose activity change, negative = inhibition, usual class: inhibitors. GLS enzymatic activity, qHTS titration; further: on the % scale 0 is the no-effect control and ±100 the full control effect
Target sequence (O94925 whole entry, looked up, canonical isoform): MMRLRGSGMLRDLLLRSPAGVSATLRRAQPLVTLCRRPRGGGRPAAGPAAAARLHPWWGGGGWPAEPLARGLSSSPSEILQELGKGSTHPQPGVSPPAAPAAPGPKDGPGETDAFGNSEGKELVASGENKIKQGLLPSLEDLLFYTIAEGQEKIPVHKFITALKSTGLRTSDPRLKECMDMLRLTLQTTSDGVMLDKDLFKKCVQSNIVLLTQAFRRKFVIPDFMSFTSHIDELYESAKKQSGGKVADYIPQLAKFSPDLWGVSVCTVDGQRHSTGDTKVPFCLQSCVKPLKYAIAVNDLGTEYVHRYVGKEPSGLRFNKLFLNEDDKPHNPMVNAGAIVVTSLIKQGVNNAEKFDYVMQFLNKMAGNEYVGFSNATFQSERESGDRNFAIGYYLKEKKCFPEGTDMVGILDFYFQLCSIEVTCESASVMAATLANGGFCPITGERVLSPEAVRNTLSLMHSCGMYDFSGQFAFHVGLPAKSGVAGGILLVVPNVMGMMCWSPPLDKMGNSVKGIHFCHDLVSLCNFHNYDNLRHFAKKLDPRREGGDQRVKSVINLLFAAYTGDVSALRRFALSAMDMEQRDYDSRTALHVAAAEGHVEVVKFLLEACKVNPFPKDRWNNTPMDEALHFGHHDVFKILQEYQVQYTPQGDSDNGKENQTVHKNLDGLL
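hKGA in 45 mM KH2PO4 (pH 8.2), 0.02% Tween-20 with compound, then 1mM L-Glutamine (stock as added) plus glutamate oxidase/HRP/Amplex red coupling mix. Fluorescence read initially and after 30 min at RT; signal change reflects glutamate formation.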
KAT2A inh – GCN5L2 (KAT2A) acetyltransferase inhibition. Q92830. GCN5L2 HAT assay, ThioGlo1 CoA-SH fluorescence. Potency, µM (series often up to 58.9 µM), without a hit: top-dose activity change, negative = inhibition, actives largely listed as inhibitors. actives 0.21% (n = 390,000). AID 504327; further: on the % scale 0 is the no-effect control and ±100 the full control effect
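Titration-based screen in which CoA formation is detected via maleimide probe ThioGlo1 (50uM) turning fluorescent on thiol reaction; substrates H3(1-25) 75uM and acetyl-CoA 70uM, GCN5L2 20nM, 20 min incubation at room temperature.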
Starred values were filed as active, the others as inactive; ? = inconclusive; / = not tested or not shown; [ ] = another dose, or the depositor's remark. Sampled rows, rich in hits. Any-hit rate of the full collection: about 2.4%. The call rests on the fitted dose curve; in most records, active means well fitted inhibition curve with a large enough effect; inconclusive means small, poorly fitted or top-dose-only effect, or another doubt; inactive means no such curve, though single readings can be large or run the other way. Potency means the concentration at half of the fitted maximal effect.

SMILES	Pol iota inh	Pol kappa inh	POLH inh	POLB inh	GLS inh	KAT2A inh
O=C(N/N=C/c1ccco1)C1CC1c1ccccc1 (stereo not given)	31.6µM*	?	?	15.8µM*	141.8%	3.5%
O=C(N/N=C/c1ccc(Cl)cc1Cl)c1ccc(-n2cnnn2)cc1	17.6%	0.7%	-19.4%	/	2.5%	-7.5%
COc1cccc(Cn2cccc(NC(=O)Nc3ccccc3C)c2=O)c1	12.6µM*	3.5%	-4.9%	-28.5%	0.5%	4.2%
COc1ccc(/C=C2\SC(=O)N(CC(=O)Nc3ccc(O)cc3)C2=O)cc1OC	?	1.7%	-10.5%	28.8%	-6.6%	0.0%
CCOc1ccc2nc3cc(NCc4ccc(OC)cc4)ccc3c(N)c2c1	2.0%	2.4%	79.4µM*	28.2µM*	-12.9%	-2.9%
Nc1ccc(Cc2ccc(C=O)cc2)cc1	29.7%	-18.3%	/	/	/	/
COc1ccc(Nc2nc3ccccc3nc2NS(=O)(=O)c2ccc(Cl)cc2)cc1OC	-7.5%	-0.6%	-1.3%	-0.1%	-6.7%	-3.1%
N#CC(C#N)=C(N)/C(C#N)=C/c1ccc2[nH]ccc2c1	/	-5.6%[19.4 µM]	/	/	/	-22.3%
CCCC(O)c1nc2ccccc2n1CCCCOc1ccc(OC)cc1 (stereo not given)	12.1%	-1.3%	-4.9%	-10.5%	3.0%	-3.4%
CC(C)COc1ccc(CC(=O)NO)cc1	48.2%	-15.8%	/	/	/	/
O=C(NN=C1CCN(Cc2ccccc2)CC1)c1cc2ccccc2cc1O	79.4µM*	?	?	-107.9%	20.6%	-14.5%
Cc1cccc(NC(=O)Nc2cccc3ccccc23)c1	39.3%	5.0%	-17.2%	31.0%	-4.7%	-7.6%
Cc1nc2c(C(=O)N(C)Cc3ccccc3)c[nH]n2c(=O)c1Cc1ccc(Cl)cc1	50.1µM*	89.1µM*	-10.7%	?	-5.6%	14.6%
C=C(C)C1CC=C(C)/C(=N/NC(=O)CNc2ccc(C)cc2C)C1 (stereo not given)	17.4%	-12.4%	-19.6%	21.1%	2.2%	-0.8%
O=c1c(O)c(-c2ccc(O)cc2)oc2cc(O)cc(O)c12	79.4µM*	-30.1%	25.1µM*	/	14.5%	-15.0%[21.4 µM]
CCOC(=O)Cc1csc(NC(=O)c2sc3nc4cc(C)ccc4cc3c2N)n1	-12.4%	-23.4%	?	-24.3%	12.3%	-4.0%
Cc1ccc(-n2c(O)c(/C=N/c3ncn[nH]3)c3ccccc3c2=O)cc1	0.5%	-6.4%	-21.4%	12.6µM*	27.0%	-10.2%
c1ccc2c(c1)nc1n2CCS1	-4.4%	89.1µM*	-16.1%	-6.4%	-1.7%	-3.0%
CCOc1cc(/C=C(\C(=O)O)c2ccc(S(=O)(=O)N3CCCC3)s2)ccc1OC	7.3%	0.0%	-1.3%	/	7.0%	-2.4%
CNC(=O)c1ccc(Nc2nnc(-c3ccc(C)c(S(=O)(=O)NC(C)(C)C)c3)c3ccccc23)cc1	?	-8.5%	10.3%	28.1%	-0.5%	-4.7%
COc1cccc(NC(=O)c2oc3ccccc3c2NC(=O)Cc2cccc(C)c2)c1	5.8%	-7.2%	-15.9%	14.0%	-6.5%	-5.2%
COc1cccc(/C=C(/C#N)c2nc3ccccc3[nH]2)c1OC(C)C(=O)O (stereo not given)	0.0%	8.7%	5.8%	-0.7%	12.6µM*	-1.5%
COc1ccc(-c2nn(-c3ccccc3)cc2C(=O)Nc2cccc(C(=O)O)c2)cc1[N+](=O)[O-]	-16.8%	-26.1%	-11.8%	35.5µM*	-13.1%	-3.8%
S=c1nc(-c2ccccc2)[nH]n1-c1ccccc1	?	-13.1%	-0.6%	18.5%	?	12.6µM*
Cc1cccn2c(=O)c3cc(C(=O)NCCc4ccccc4)c(=N)n(Cc4ccco4)c3nc12	7.94µM*	-35.4%	-10.5%	-16.9%	-3.6%	-10.3%
SMILES	Pol iota inh	Pol kappa inh	POLH inh	POLB inh	GLS inh	KAT2A inh
O=c1[nH]cnc2c1ncn2[C@H]1C[C@H](O)[C@@H](CO)O1	9.3%	2.9%	/	/	/	/
COc1cc(OC)c(N(C)S(=O)(=O)c2cccc(C(=O)OCC(=O)NCc3ccco3)c2)cc1Cl	85.2%	-16.9%	-8.9%	-0.5%	1.4%	-14.7%
Cc1ccc(S(=O)(=O)NNC(=O)c2cc3cc4ccccc4nc3s2)cc1	6.5%	-5.7%	1.5%	12.9%	26.6%	-4.0%
CCC(=O)N(C1=C(NC(C)C)C(=O)c2ccccc2C1=O)C(C)C	?	7.8%[60.1 µM]	6.3%	-20.9%	-4.0%	-4.1%
O=C(C[n+]1cccc(Cl)c1)c1ccc(O)c(O)c1	?	2.24µM*	/	/	/	/
CSCc1nc2sc(C(=O)Nc3nc(C)cs3)c(C)c2c(=O)[nH]1	?	-25.3%	31.6µM*	-2.5%	2.6%	-4.3%
O=C(O)/C(=C/c1ccc(Cl)c([N+](=O)[O-])c1)c1ccc(S(=O)(=O)N2CCCCC2)s1	?	89.1µM*	28.2µM*	/	?	/
Cc1ccnc(SCC(=O)Nc2sccc2C#N)n1	?	?	-27.2%	31.6µM*	-2.0%	-15.9%
Cc1ccc2c(/C=C/c3c[nH]c4ccccc34)ccnc2c1C	40.4%	0.0%	/	/	/	/
CCS(=O)(=O)N1Cc2ccccc2CC1C(=O)Nc1nnc(SCc2ccc(C#N)cc2)s1 (stereo not given)	?	?	?	10µM*	15.1%	-2.5%
CCOC(=O)C1CCN(S(=O)(=O)c2ccc3c(c2)CCCN3C(C)=O)CC1	-0.7%	-5.1%	-4.0%	-0.1%	-11.8%	-5.9%
Nc1cc([N+](=O)[O-])ccc1N1C(=O)CCCC1=O	?	-19.6%	8.8%	39.8µM*	-18.9%	-1.8%
COc1ccc(Cl)cc1NC(=O)CN(c1cccc(C)c1C)S(=O)(=O)c1ccccc1	24.7%	-19.2%	-12.5%	-15.8%	-9.5%	-12.2%
COc1cc(/C=C2\SC(c3ccc(C)cc3)=NC2=O)cc(OC)c1O	?	-5.9%	-32.3%	-7.1%	-1.9%	-8.6%
CN(C)/C=C/C(=O)c1ccc2noc(-c3ccccc3)c2c1	79.4µM*	-18.4%	?	?	7.4%	-10.5%
O=C1C(Cl)=C(Nc2ccc(O)cc2)C(=O)c2ccccc21	118.7%	-16.5%	-7.3%	-20.7%	1.26µM*	-0.1%
CN(C)S(=O)(=O)c1cccc(C(=O)OCC(=O)Nc2sccc2C(N)=O)c1	?	?	20µM*	8.6%	-0.9%	-7.9%
CCN(CCCNC(=O)c1cc2cc3ccc(OC)cc3nc2s1)c1ccccc1	79.4µM*	79.4µM*	?	11.2µM*	6.6%	-5.4%
CC1(C)S[C@@H]2[C@H](NC(=O)C(C(=O)O)c3ccccc3)C(=O)N2[C@H]1C(=O)O (stereo not given in full)	?	-22.4%	-12.0%	26.0%	-26.8%	4.3%
O=C(O)/C(=C\c1cccc(O)c1)c1ccc(S(=O)(=O)N2CCCC2)s1	?	?	35.5µM*	/	27.8%	-12.6%
COc1ccc(-c2cc(-c3ccco3)[nH]c(=O)c2C#N)cc1	26.6%	-0.1%	?	?	-10.1%	-11.4%
CCC(CN(C)C)Oc1cc(NCc2ccccc2)c2ncn(C(C)C)c2c1 (stereo not given)	14.1µM*	-12.0%	-17.1%	/	34.1%	-8.5%
